The structures appear in SMILES notation. Several values for one entry are separate records, joined by “and”; a condition that tells them apart may be missing. Identical values can stand only once. A number with no mark means an inactive call. Results filed as inconclusive are left out. Activity calls are given as the source filed them. Unless noted, calls follow the shape of the dose curve; as a rule, active = well fitted curve in the direction sought with a large enough effect in the repeat runs; inconclusive = weak or mixed curves; inactive = no such curve, though single readings can be large; an effect the other way counts as inactive or inconclusive.

Assay [1] is described as follows: qHTS assay for small molecule agonists of the p53 signaling pathway (AID 651631; calls by dose curve; also: nearly all actives have a fitted effect of over 15% in size; also: potency is read from the fitted curve at half-maximal effect). The method in brief: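 p53RE-bla HCT-116 cells; compounds 16 h, 37 °C; LiveBLAzer B/G FRET substrate 2 h RT; fluorescence intensity read-out, qHTS format.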
A general note: qHTS replaces the single test concentration by a dilution series.

A short description of assay [2]: qHTS assay for small molecules that induce genotoxicity in human embryonic kidney cells expressing luciferase-tagged ATAD5 (AID 651632). Also: % is scaled to controls: 0 for no effect and ±100 for the full control effect; nearly all actives have a fitted effect of over 15% in size. The method in brief:
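Reporter cells (HEK293T) express luciferase-tagged ATAD5, a protein that accumulates after DNA damage. Treat 16 hr at 37C/5% CO2, add Amplite, wait 30 min at RT, and read luminescence.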

A short description of assay [3]: qHTS assay for small molecule agonists of the p53 signaling pathway - cell viability (AID 651633; calls by dose curve;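 also: p53RE-bla HCT reporter cells with a stable beta-lactamase p53 reporter; series mostly up to about 83 µM; % is scaled to controls: 0 for no effect and ±100 for the full control effect; nearly all actives have a fitted effect of over 30% in size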). In a few lines: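 p53RE-bla cells, seeded at 4,000 per well and rested 5 h at 37 C/5% CO2, received compounds in DMSO for 16 h at 37 C. CellTiter-Glo was then added, and luminescence was read after 30 min at room temperature to gauge cytotoxicity.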
Assay [4] can be described thus: qHTS assay for small molecule disruptors of the mitochondrial membrane potential - cell viability (AID 720634; calls by dose curve; also: nearly all actives have a fitted effect of over 20% in size; also: potency is read from the fitted curve at half-maximal effect). The method in brief:
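Measuring cytotoxicity alongside mitochondrial potential, the screen quantified ATP by luminescence in HepG2 cells after 1 hr compound incubation and a 30 min room-temperature CellTiter-Glo step.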

The nature of assay [5]: qHTS assay to test for compound auto fluorescence at 590 nm (red) in HepG2 cells (AID 720674). Also: % is scaled to controls: 0 for no effect and ±100 for the full control effect. The method in brief: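 Compound auto-fluorescence is scored relative to Rose Bengal sodium, measured at 540/590 nm in live HepG2 cultures after 1 hr compound contact (37 C, 5% CO2).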
A short description of assay [6]: qHTS assay to test for compound auto fluorescence at 535 nm (green) in HepG2 cells (AID 720675). Also: % is scaled to controls: 0 for no effect and ±100 for the full control effect.
Assay [7] is described as follows: qHTS assay to test for compound auto fluorescence at 460 nm (blue) in HEK293 cells (AID 720678). Also: % is scaled to controls: 0 for no effect and ±100 for the full control effect. In a few lines:
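Measured: blue fluorescence (Ex 405/Em 460 nm) of compound-treated HEK293 cells, incubated overnight at 37C with 5% CO2 and scaled to triamterene equivalents.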

Assay [8] is described as follows: qHTS assay to test for compound auto fluorescence at 590 nm (red) in HEK293 cells (AID 720679). Also: % is scaled to controls: 0 for no effect and ±100 for the full control effect. In a few lines: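 Using HEK293 cells at 2,000 per well, the screen added 23 nL of each compound after cell attachment and incubated overnight (37C, 5% CO2). The plate reader then captured red-label fluorescence, Ex/Em 540/590nm.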
The nature of assay [9]: qHTS assay to test for compound auto fluorescence at 535 nm (green) in HEK293 cells (AID 720680). Also: % is scaled to controls: 0 for no effect and ±100 for the full control effect.
The nature of assay [10]: qHTS assay to test for compound auto fluorescence at 460 nm (blue) in HEK293 cell free culture (AID 720681). Also: % is scaled to controls: 0 for no effect and ±100 for the full control effect. In a few lines: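 Test compounds were pinned into cell-free culture medium (DMEM with 10% FBS) and fluorescence was read directly at Ex/Em 405/460 nm. Signals were expressed as fluorescence equivalents of triamterene, with DMSO vehicle as control.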
The nature of assay [11]: qHTS assay to test for compound auto fluorescence at 535 nm (green) in HEK293 cell free culture (AID 720682). Also: % is scaled to controls: 0 for no effect and ±100 for the full control effect. The method in brief: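 Cell-free medium (DMEM, 10% FBS) receives compound or DMSO by pintool. Plate read directly at Ex 485/Em 535 nm. Signal converted to fluorescein equivalency.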
A short description of assay [12]: qHTS assay to test for compound auto fluorescence at 590 nm (red) in HEK293 cell free culture (AID 720683). Also: % is scaled to controls: 0 for no effect and ±100 for the full control effect. The method in brief: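 Tox21 10K library compounds were pinned into cell-free DMEM with 10% FBS and fluorescence was read at excitation 540 nm. Activity is expressed as Rose Bengal sodium equivalency.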
Assay [13] is described as follows: qHTS assay to test for compound auto fluorescence at 590 nm (red) in HepG2 cell free culture (AID 720684). Also: % is scaled to controls: 0 for no effect and ±100 for the full control effect. In a few lines:
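Measured in medium alone (MEM containing 10% FBS) following pintool addition of compound; emission at 590 nm with 540 nm excitation, referenced to Rose Bengal sodium.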

The nature of assay [14]: qHTS assay to test for compound auto fluorescence at 460 nm (blue) in HepG2 cell free culture (AID 720685). Also: % is scaled to controls: 0 for no effect and ±100 for the full control effect. The method in brief: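 Compound (23 nL) or DMSO pinned into cell-free MEM with 10% FBS; blue fluorescence read at 405/460 nm excitation/emission, expressed as auto-fluorescence equivalency to triamterene.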
Assay [15] in a line: qHTS assay to test for compound auto fluorescence at 535 nm (green) in HepG2 cell free culture (AID 720686). Also: % is scaled to controls: 0 for no effect and ±100 for the full control effect.
Assay [16] in a line: qHTS assay to test for compound auto fluorescence at 460 nm (blue) in HepG2 cells (AID 720687). Also: % is scaled to controls: 0 for no effect and ±100 for the full control effect. In a few lines: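 Cells (2,000/well in MEM with 10% FBS) attached overnight at 37 C, then were exposed to compound or DMSO for 1 hr at 37 C, 5% CO2. Fluorescence read at Ex/Em 405/460 nm, expressed as triamterene-equivalent signal.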
Assay [17] has as its target Glucocorticoid receptor (Homo sapiens) (UniProt P04150). Nature of the assay: qHTS assay to identify small molecule agonists of the glucocorticoid receptor (GR) signaling pathway (AID 720691; active = well fitted activation curve with a large enough effect in the signal ratio in the repeat runs, not every such curve was filed as active; the % refers to the signal ratio; also: % is scaled to controls: 0 for no effect and ±100 for the full control effect). The method in brief: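 Reporter read-out: fluorescence intensity following 2 h room-temperature LiveBLAzer B/G FRET substrate loading. Prior step: GR-bla HeLa cells held 4 h, then treated 18 h at 37 C.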

The target is the same in assay [18]. The experiment in a line: qHTS assay to identify small molecule antagonists of the glucocorticoid receptor (GR) signaling pathway (AID 720692; active = well fitted inhibition curve with a large enough effect in the signal ratio in the repeat runs, not every such curve was filed as active; the % refers to the signal ratio; also: potency is read from the fitted curve at half-maximal effect). The method in brief:
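Dexamethasone (5 nM final) stimulated a stably integrated GRE-beta-lactamase reporter in HeLa cells during 18 h co-incubation with compounds; signal was quantified as fluorescence intensity of B/G FRET substrate after 2 h.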

A short description of assay [19]: qHTS assay for small molecule disruptors of the mitochondrial membrane potential (AID 720635). Also: potency is read from the fitted curve at half-maximal effect. In a few lines:
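HepG2 cells (2,000/well) attached overnight at 37C, then took compound for 1 hr at 37C, 5% CO2. Mito-MPS dye was added for 30 min; fluorescence was read at 490/535 nm (monomers) and 540/590 nm (aggregates).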

Assay [20] can be described thus: qHTS assay for small molecules that induce genotoxicity in human embryonic kidney cells expressing luciferase-tagged ATAD5 - cell viability (AID 651634; calls by dose curve; also: potency is read from the fitted curve at half-maximal effect; nearly all actives have a fitted effect of over 25% in size). In a few lines:
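Seeding of 2,000 HEK293T ATAD5-luciferase cells per well preceded pin-tool compound transfer. Plates sat 15.5 hr at 37C under 5% CO2, then fluorescence was read after 30 min with CellTiter-Fluor.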

Glucocorticoid receptor (Homo sapiens), sequence (P04150 whole entry, looked up): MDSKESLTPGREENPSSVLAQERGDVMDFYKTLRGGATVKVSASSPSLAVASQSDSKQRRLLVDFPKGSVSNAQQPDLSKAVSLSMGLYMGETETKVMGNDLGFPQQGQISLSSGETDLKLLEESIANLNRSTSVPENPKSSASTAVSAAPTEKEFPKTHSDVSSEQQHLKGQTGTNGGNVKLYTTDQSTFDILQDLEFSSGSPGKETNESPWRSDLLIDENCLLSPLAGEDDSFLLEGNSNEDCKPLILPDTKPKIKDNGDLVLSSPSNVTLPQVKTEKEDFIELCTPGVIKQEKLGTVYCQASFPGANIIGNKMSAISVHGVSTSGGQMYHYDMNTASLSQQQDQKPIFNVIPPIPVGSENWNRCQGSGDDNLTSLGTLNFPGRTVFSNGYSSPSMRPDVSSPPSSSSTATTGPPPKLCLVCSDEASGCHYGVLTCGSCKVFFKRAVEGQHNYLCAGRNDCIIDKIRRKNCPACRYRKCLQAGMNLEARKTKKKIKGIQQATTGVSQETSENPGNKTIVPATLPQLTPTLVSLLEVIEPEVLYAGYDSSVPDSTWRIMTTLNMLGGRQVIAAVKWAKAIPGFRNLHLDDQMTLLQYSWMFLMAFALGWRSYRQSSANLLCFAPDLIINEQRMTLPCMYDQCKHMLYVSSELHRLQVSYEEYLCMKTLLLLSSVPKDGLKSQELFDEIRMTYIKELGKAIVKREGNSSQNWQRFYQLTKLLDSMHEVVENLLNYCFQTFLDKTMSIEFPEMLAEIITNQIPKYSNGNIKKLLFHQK

On to `CN1COCN(Cc2cnc(Cl)s2)/C1=N\[N+](=O)[O-]`, for which the Potency result in assay [1], in assay [3], in assay [4], in assay [17] and in assay [18] was “inactive” in each case. Also, the call in assay [2], in [5], in assay [6], in assay [7], in assay [8] and in [9] was inactive. In addition, the molecule was called inactive in assay [10], in [11], in assay [12], in assay [13], in assay [14] and in assay [15]. Also, the molecule was classed as inactive in assay [16].
With `COc1ccc(CN2CCNCC2)c(OC)c1OC`, the Potency entry in assay [1], in assay [3], in assay [4], in assay [19], in assay [17] and in [18] was “inactive” in each case. Also, the molecule was called inactive in assay [2]. The fluorescence, relative to Rose Bengal in [5] was -0.414% [at 18.6 µM]. The fluorescence, % of fluorescein control in assay [6] was 0.0608% [at 18.6 µM]; in assay [15], -0.137% [at 18.6 µM]. Also, in assay [7], the fluorescence, % of triamterene was -0.103% [at 18.6 µM]. For the same molecule, the fluorescence, % of fluorescent control is 0.0575% [at 18.6 µM] in [8]; -0.0368% [at 18.6 µM] in [10]; -0.395% [at 18.6 µM] in [12]; -0.057% [at 18.6 µM] in [14]; -0.0322% [at 18.6 µM] in assay [16]. Further, the fluorescence, % of fluorescein in assay [9] is 0.0001% [at 18.6 µM]. Besides, the activity change in assay [11] was -0.0737% [at 18.6 µM]. Moreover, the fluorescence, % of Rose Bengal in [13] was 0.0451% [at 18.6 µM].
As to `CCOC(=O)CC(SP(=S)(OC)OC)C(=O)OCC` (stereo not drawn), the Potency result in assay [1], in assay [3], in assay [19], in assay [17] and in assay [18] was “inactive” throughout. For the same molecule, the result in assay [2], in assay [5], in assay [6], in assay [7], in assay [8] and in assay [9] was inactive. Further, the molecule was called inactive in [10], in assay [11], in [12], in [13], in assay [14] and in assay [15]. Further, the result in [16] was inactive.
Turning to `NC(=O)OCCCc1ccccc1`, the Potency entry in assay [1], in assay [3], in assay [4], in assay [19], in assay [17] and in assay [18] was “inactive” in each case. For the same molecule, the call in [2], in [5], in [7], in [8], in assay [9] and in [10] was inactive. Further, the call in assay [11], in [12], in [13], in assay [15] and in assay [16] was inactive.
Take `CC#Cc1cc(C)nc(Nc2ccccc2)n1`: the Potency result in [1], in assay [3], in assay [4] and in [17] was “inactive” each time. The molecule was called inactive in assay [2], in assay [5], in [6], in assay [7], in assay [8] and in assay [9]. Besides, the call in [10], in assay [11], in assay [12], in assay [13], in assay [14] and in [15] was inactive. For the same molecule, the molecule was called inactive in assay [16]. Moreover, the values for the Potency in [19] and in assay [18] were 27.3 µM (active) and 54.9 µM (active), respectively.
As to `C[C@H]1CCCC(=O)CCC/C=C/c2cc(O)cc(O)c2C(=O)O1`, the Potency in [1] was 9.33 µM (active) and 22.4 µM (active); in [20] it was 20.9 µM (active); in [4], 11.7 µM (active) and 20 µM (active); in assay [19], 2.34 µM (active) and 4.47 µM (active). In addition, the outcome in assay [2], in [5], in [6], in assay [7], in [8] and in assay [10] was inactive. The result in [11], in assay [12], in [13], in assay [14], in [15] and in [16] was inactive.
Consider `CCN(CC)C1CCCCC1`, for which the Potency entry in assay [1], in assay [4], in assay [17] and in assay [18] was “inactive” throughout. The molecule was called inactive in [2], in assay [5], in assay [6], in assay [7], in assay [8] and in assay [10]. Also, the result in assay [11], in [12], in assay [13], in [14], in assay [15] and in [16] was inactive.

For the origin of these results see PubChem BioAssay (Tox21).
